This experiment relates to M. mycetomatis strain mm55. To be noted: primary screen, metabolic activity vs growth control, 96 h, 2 µM, inhibitor.

Structures can show the parent of a compound that is named as a salt. Where two headings read alike, the source gives them in different places. Screen size: about 5,300 compounds; about 130 (2.5%) showed an effect of 50% or more. What follows is part of a selection rich in strong results, with near analogues and random picks from the rest.

As for `N#C/C(=C1/SC[C@@H](c2ccc(Cl)cc2Cl)S1)n1ccnc1` [Luliconazole], the “% viability” value was 0.7126%.
Still for that read-out and setting: to `Clc1ccccc1C(c1ccccc1)(c1ccccc1)n1ccnc1` [Clotrimazole] belongs 2.944%.
On the same count and under the same terms, to `CCCCC(F)(F)C(=O)CC[C@H]1[C@H](O)CC(=O)[C@@H]1CCCCCCC(=O)O` [ONC0004918, lubiprostone] belongs 115.4%; to `CO[C@H]1CC[C@H](N(c2cc(C3=CCCCC3)sc2C(=O)O)C(=O)[C@H]2CC[C@H](C)CC2)CC1` [ONC0000943, vch916], 78.62%.
Same read-out and setting: to `CC(=O)Nc1c(I)c(C(=O)O)c(I)c(N(C)C(C)=O)c1I` [ONC0002767, metrizoic acid] belongs 98.58%.
As to `OC[C@H]1OC(O)C[C@@H](O)[C@@H]1O` (mixture of isomers) [ONC0003476, 2deoxyglucose], the “% viability” value turned out to be 78.39%.
In the case of `C[C@]12C=CC(=O)C=C1CCC1C2[C@@H](O)C[C@@]2(C)C1CC[C@]2(O)C(=O)COC(=O)CCC(=O)O` (stereo partly drawn) [ONC0004028, prednisolone hemisuccinate], the “% viability” value is given as 62.59%.
Same read-out and setting: to `C/C(=N\NC(=N)N)c1cc(NC(=O)CCCCCCCCC(=O)Nc2cc(/C(C)=N/NC(=N)N)cc(/C(C)=N/NC(=N)N)c2)cc(/C(C)=N/NC(=N)N)c1` [ONC0003851, semapimod] belongs 78.92%; to `Cn1c(Nc2ccc(C(F)(F)F)cc2)nc2cc(Oc3ccnc(-c4ncc(C(F)(F)F)[nH]4)c3)ccc21` [ONC0005005, raf265 chir265], 41.37%.
The same measure, in the same setting: to `O=S(=O)(NCCCCCCc1ccccc1)c1cccc2c(Cl)cccc12` [ONC0002705, sc9] belongs 87.04%; to `[H]/N=C(/N)c1ccc(NCc2nc3cc(C(=O)N(CCC(=O)O)c4ccccn4)ccc3n2C)cc1` [ONC0004940, bibr 953 dabigatran etexilate pradaxa], 81.22%.
Same read-out and setting: to `Oc1cccc(Nc2ccc(Nc3cccc(O)c3)nn2)c1` [ONC0002962, 363hydroxyphenylaminopyridazin3ylaminophenol] belongs 67.52%; to `COC[C@H](NC(=O)c1cnc(C)s1)C(=O)N[C@@H](COC)C(=O)N[C@@H](Cc1ccccc1)C(=O)C1(C)CO1` (stereo partly drawn) [ONC0004389, oprozomib onx 0912], 101.4%.
On to `CO[C@H]1/C=C/O[C@@]2(C)Oc3c(C)c(O)c4c(O)c(c(/C=N/N5CCN(C6CCCC6)CC5)c(O)c4c3C2=O)NC(=O)/C(C)=C\C=C\[C@H](C)[C@H](O)[C@@H](C)[C@@H](O)[C@@H](C)[C@H](OC(C)=O)[C@@H]1C` [ONC0002002, rifapentine], for which the “% viability” value is 77.39%.
On the same count and under the same terms, to `CC[C@H](c1ccc(O)cc1)[C@@H](CC)c1ccc(O)cc1` [ONC0003849, hexestrol] belongs 49.29%; to `Cc1cccc(Oc2nc3c(C)cccn3c(=O)c2/C=C(\C#N)c2nc3ccccc3s2)c1` [ONC0001281, ccg63802], 68.65%.
With `CCCCCCCCCCCCCCCCCC(=O)OCC(O)[C@H]1OC[C@H](O)[C@H]1O` (stereo partly drawn) [ONC0002989, sorbitanmonostearate], the “% viability” value is 79.74%.
Still for that read-out and setting: to `O=C(Nc1ccc(C(O)(C(F)(F)F)C(F)(F)F)cc1)c1ccc(C(F)(F)F)cc1` [ONC0000412, sr1078] belongs 46.34%.
Same read-out and setting: to `O=C(O)c1ccc[n+]([O-])c1` [ONC0005291, oxiniacic acid] belongs 104%.
As for `CC(C)C[C@H](NC(=O)CN(C)C(=O)[C@H](Cc1ccccc1)NC(=O)[C@H](Cc1ccccc1)NC(=O)[C@H](CCC(N)=O)NC(=O)[C@H](CCC(N)=O)NC(=O)[C@@H]1CCCN1C(=O)[C@H](CCCCN)NC(=O)[C@@H]1CCCN1C(=O)[C@@H](N)CCCNC(=N)N)C(=O)N[C@@H](CCS(C)(=O)=O)C(N)=O` [ONC0003648, sar9meto211substance p], the “% viability” value is recorded as 64.96%.
Turning to `CO[C@H]1CC[C@H](N2C(=O)CNc3ncc(-c4ccc(C(C)(C)O)nc4)nc32)CC1` [ONC0001106, cc223], the “% viability” value amounted to 54.41%.
Still for that read-out and setting: to `CCCN1CCO[C@@H]2c3cc(O)ccc3OC[C@H]21` [ONC0000309, pd128907] belongs 42.57%; to `N[C@@H](CC(=O)N1CCn2c(nnc2C(F)(F)F)C1)Cc1cc(F)c(F)cc1F` [ONC0004045, sitagliptin phosphate], 93.31%; to `Oc1ccc(-c2nc(-c3ccncc3)c(-c3ccc(F)cc3)[nH]2)cc1` [ONC0000026, sb202190], 54.44%.
On the same count and under the same terms, to `O=C(O)Cc1ccc2c(c1)C(=O)c1ccccc1CO2` [ONC0003681, isoxepac] belongs 47.44%.
Same read-out and setting: to `N=C(N)c1ccc(-c2ccc(-c3ccc(C(=N)N)cc3)o2)cc1` [ONC0003070, furamidine] belongs 108.4%.
On to `O=C1c2cccnc2OC[C@@H]2CCCN12` [ONC0001148, org26576], for which the “% viability” value is on record as 83.51%.
Still for that read-out and setting: to `Clc1ccc(CCC(Cn2ccnc2)Sc2c(Cl)cccc2Cl)cc1` (stereo not drawn) [ONC0005620, butoconazole] belongs 76.6%.
Same read-out and setting: to `CCCCCCCCCCCCCCC[C@@H](O)[C@@H](N)CO` [ONC0003442, dihydrosphingosine derythro] belongs 75.68%; to `Nc1c[n+](N2CCOCC2)no1` [ONC0003799, linsidomine], 49.48%.
For `CCS(=O)(=O)N1CCC[C@@H]2CN3CCc4cc(OC)ccc4[C@@H]3C[C@@H]21` [ONC0002617, rs79948], the “% viability” value stood at 85.43%.
The same measure, in the same setting: to `Cc1ccc(NC(=O)c2ccc(CN3CCC(N(C)C)C3)c(C(F)(F)F)c2)cc1Nc1ncc(-c2cncnc2)cn1` (stereo not drawn) [ONC0004625, bafetinib inno406] belongs 85.25%.
Still for that read-out and setting: to `CC(=O)[C@@]12OC(C)(c3ccccc3)O[C@@H]1C[C@H]1[C@@H]3CCC4=CC(=O)CC[C@]4(C)[C@H]3CC[C@@]12C` (stereo partly drawn) [ONC0002369, algestoneacetophenide] belongs 99.76%; to `COc1cc(-n2c(S)nc3ccccc3c2=O)c(Cl)cc1Cl` [ONC0004315, mdivi1], 127.2%.
On to `CC(C)(C)NC(=O)N[C@H](C(=O)N1C[C@H]2[C@@H]([C@H]1C(=O)NC(CC1CCC1)C(=O)C(N)=O)C2(C)C)C(C)(C)C` (stereo partly drawn) [ONC0001071, boceprevir], for which the “% viability” value is given as 43.8%.
In the case of `O=C(O)C=C1NN(Cc2nc3cc(C(F)(F)F)ccc3s2)C(=O)c2ccccc21` [ONC0005526, zopolrestat], the “% viability” value is 123.5%.
The same measure, in the same setting: to `O=c1[nH]ccc2cc(OC3CCNCC3)ccc12` [ONC0001198, sar407899 hydrochloride] belongs 94.6%; to `C=C1c2cccc(O)c2C(=O)C2C(=O)[C@]3(O)C(=O)C(C(N)=O)C(=O)[C@@H](N(C)C)[C@@H]3[C@@H](O)[C@H]12` (stereo partly drawn) [ONC0000687, methacycline hydrochloride], 124.6%.
On the same count and under the same terms, to `C=C[C@@]1(C)CC(=O)[C@]2(O)[C@@]3(C)[C@@H](O)CCC(C)(C)[C@@H]3[C@H](OC(=O)CCN(C)C)[C@H](OC(C)=O)[C@@]2(C)O1` [ONC0002915, colforsindaproate] belongs 95.97%.
As for `CC(C)(C)c1ccc(C(=O)Nc2cn3cc(-n4ccnc4)ccc3n2)cc1` [ONC0000079, tcask10], the “% viability” value came out at 88.09%.
For the compound `Cc1cc(C(=CNc2ccc(Cl)cc2)C(=O)Nc2ccc(Cl)cc2)on1` [ONC0000028, ccmi], the “% viability” value was 80.11%.
For the compound `NC(Cc1ccc(O)cc1)C(=O)O` (stereo not drawn) [ONC0003385, dltyrosine], the “% viability” value is on record as 63.01%.
On the same count and under the same terms, to `O=C(CNC(=O)c1cccc(C(F)(F)F)c1)N[C@@H]1CCN(Cc2ccc(Cl)cc2)C1` [ONC0002608, teijincompound1] belongs 76.98%.
Still for that read-out and setting: to `CC1(C)OC2(C)C(O)CC1CC2O` (stereo not drawn) [ONC0003817, epomediol] belongs 42.26%; to `CCCCCCCC/C=C/C(=O)O` [ONC0003676, trans2undecenoic acid], 70.7%; to `Nc1ccc(C(=O)Oc2ccccc2)c(O)c1` [ONC0003304, phenyl aminosalicylate], 56.4%.
Turning to `CN(C)C/C=C/C(=O)Nc1cccc(C(=O)Nc2cccc(Nc3ncc(Cl)c(-c4c[nH]c5ccccc45)n3)c2)c1` [ONC0002061, thz2], the “% viability” value turned out to be 66.57%.
On to `CC(C)(S)C(=O)N[C@@H](CS)C(=O)O` [ONC0003276, bucillamine], for which the “% viability” value was 45.36%.
Same read-out and setting: to `CC[C@H](C)[C@H](NC(=O)[C@H](Cc1ccc(O)cc1)NC(=O)[C@@H](NC(=O)[C@H](CCCNC(=N)N)NC(=O)[C@@H](N)CC(=O)O)C(C)C)C(=O)N[C@@H](Cc1cnc[nH]1)C(=O)N1CCC[C@H]1C(=O)N[C@@H](Cc1ccccc1)C(=O)O` [ONC0002134, angiotensin ii human] belongs 79.83%; to `C=CC1=C(C)c2cc3[nH]c(cc4nc(cc5[nH]c(cc1n2)c(C)c5CCC(=O)O)C(CCC(=O)O)=C4C)c(C)c3C=C` [ONC0000685, protoporphyrin ix], 98.29%.
Same read-out and setting: to `CCCCCCCCCCCCCCOC(=O)c1cccnc1` [ONC0003671, tetradecyl nicotinate] belongs 79.3%; to `CC(Nc1ncnc2nc[nH]c12)c1cc2ccc(F)cc2nc1-c1ccccn1` (stereo not drawn) [ONC0004426, amg319], 156.7%.
Same read-out and setting: to `O=C(O)CCC(=O)O` [ONC0003714, succinic acid] belongs 98.68%; to `C[S+]([O-])CCCCN=C=S` (stereo not drawn) [ONC0003262, sulforaphane], 49.62%; to `O=C1c2ccccc2NC2=CCCCCN12` [ONC0003231, 78910tetrahydroazepino21bquinazolin126hone], 99.72%.
For the compound `O=C(NCc1cccc(O)c1)Nc1nc(-c2ccncc2)cs1` [ONC0002554, srpin340], the “% viability” value (Madurella mycetomatis metabolic activity at 2µM (%)) stood at 81.94%.
Turning to `CNCC(O)c1ccc(O)cc1` (stereo not drawn) [ONC0005413, oxedrine], the “% viability” value came to 69.09%.
Same read-out and setting: to `O=C1C2CC=CCC2C(=O)N1SC(Cl)(Cl)Cl` (stereo not drawn) [ONC0003351, captan] belongs 76.61%; to `Cc1cc(C(=O)Nc2nc3cccc(Cl)c3n2[C@@H]2CCCCN(C(=O)/C=C/CN(C)C)C2)ccn1` [ONC0001107, nazartinib], 39.34%; to `Cc1cc(NC(=O)C2C(=O)c3ccccc3S(=O)(=O)N2C)no1` (stereo not drawn) [ONC0002885, isoxicam], 123.7%.

The record behind these values is PMC12670160, “A drug-repurposing screen of FDA- and EMA-approved drugs identifies two NF-κB inhibitors active against eumycetoma” (Journal of Antimicrobial Chemotherapy, 2025).
